Compound activity from PubChem BioAssay.
SARS PLP yeast – qHTS of Yeast-based Assay for SARS-CoV PLP. S. cerevisiae expressing SARS-CoV PLpro, growth rescue. Potency, µM (doses to about 32.9 µM), inactives show at the highest dose activity, positive = growth rescue, actives largely listed as activators. 0.19% of 330,000 active. AID 485353, 2010; calls by dose curve; further: potency means the concentration at half of the fitted maximal effect; 0% is about no effect; nearly all actives have a fitted effect of over 55% in size
Shiga toxin inh – A qHTS for Small Molecule Inhibitors of Shiga Toxin; inhibition, % at 38.7 µM; AID 2315, 2010; 9.2% of 290,000 active; Vero cells, Shiga toxin protein synthesis inhibition reporter; in the data active means inhibition mostly above about 28%, no sharp cut-off; inactive means mostly below about 43%; further: 0% is about no effect
Pf growth 96h – Primary qHTS for delayed death inhibitors of the malarial parasite plastid, 96 hour incubation; P. falciparum luciferase reporter growth, 96 h; Potency, µM (titrated, usually from 28.7 µM), without a hit: at the top dose activity change, negative = inhibition, hits mostly inhibitors; 6.9% of 320,000 active; AID 504834, 2011; further: potency means the concentration at half of the fitted maximal effect; on the % scale 0 is the no-effect control and ±100 the full control effect
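Luminescence readout: decreased luciferase signal marks inhibited growth of reporter-expressing P. falciparum in infected red cells (2% hematocrit, 0.05% parasitemia final), exposed to compound two generations (96 h, 37 C, 5% CO2).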
CHX counter – Cycloheximide Counterscreen for Small Molecule Inhibitors of Shiga Toxin; AID 2314, 2010; 12% of 300,000 active; max response, %; cell reporter, cycloheximide protein synthesis inhibition counterscreen; in the data active means max response mostly above about 13%, no sharp cut-off; inactive means mostly below about 14%; further: read at 38.3 µM for the half of the compounds with a filed dose; 0% is about no effect
AMA1-RON2 inh – qHTS for Inhibitors of AMA1-RON; Towards Development of Antimalarial Drug Lead: Primary Screen; AlphaScreen AMA1-biotinylated RON2 peptide binding; Plasmodium falciparum AMA1 (3D7) - RON2 peptide interaction; Potency, µM (top dose mostly 58.2 µM), for inactives: at the top dose activity change, negative = inhibition, hits mostly inhibitors; 0.2% of 360,000 active;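 further: potency means the concentration at half of the fitted maximal effect; 0% = vehicle wells and -100% = peptide control; nearly all actives have a fitted effect of over 45% in size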
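AMA1 (3D7) with his tag at 25 nM final met compounds first, then biotinylated RON2 peptide at 25 nM; detection used donor plus acceptor beads, 10 µg/mL apiece, read by AlphaScreen after 30 min at room temperature.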
Pf growth 48h – Primary qHTS for delayed death inhibitors of the malarial parasite plastid, 48 hour incubation; P. falciparum luciferase growth in erythrocytes, 48 h; AID 504832, 2011; 5.9% of 310,000 active; Potency, µM (highest dose often 28.7 µM), inactives show top-dose activity change, negative = inhibition, actives largely listed as inhibitors; further: potency means the concentration at half of the fitted maximal effect; on the % scale 0 is the no-effect control and ±100 the full control effect
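Luminescence readout; reporter = integrated firefly luciferase in P. falciparum. RBC culture at 2% hematocrit, 0.1% parasitemia final, 37 C/5% CO2; decreased signal taken as growth inhibition.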
Starred values were filed as active, the others as inactive; ? = inconclusive; · = no result given. The list is not random: actives were taken first. Their share in the collection is about 19%. Unless noted, the call rests on the fitted dose curve; in most records, active means well fitted curve in the direction sought with a large enough effect; inconclusive means small, poorly fitted or top-dose-only effect, or another doubt; inactive means no such curve, though single readings can be large; an effect the other way counts as inactive or inconclusive.

SMILES | SARS PLP yeast | Shiga toxin inh | Pf growth 96h | CHX counter | AMA1-RON2 inh | Pf growth 48h
O/N=C/c1cc(Br)ccc1OCc1ccc(F)cc1 | · | · | · | · | -16.6% | ·
CCOC(=O)c1c(C)[nH]c(N=Nc2ccccc2C)c1C | -34.0% | 80.6* | · | 38.1* | ? | 18.7%
CCOC(=O)c1c(NC(=O)CC2Nc3cc(C)c(C)cc3NC2=O)sc(C)c1C (stereo unspecified) | 7.3% | 19.4 | 14.7% | 12.6 | -0.7% | 16.4%
O=C(CN1CCCC1)Nc1ccc(Oc2ccc(NC(=O)CN3CCCC3)cc2)cc1 | -6.8% | -8.8 | · | -4.2 | 16.7% | ?
Cc1ccc2cc3c(N)c(C(=O)N4CCOCC4)sc3nc2c1 | 0.6% | 103.2* | 0.0% | 29.6* | 36.3% | 128.3%
CP(C)(=O)CCP(=O)(c1ccccc1)c1ccccc1 | 13.9% | 2.4 | 7.9% | -1.9 | -11.9% | 16.5%
COc1ccc(CC(=O)NNC(=O)Cc2ccc(OC)cc2)cc1 | 0.3% | 14.7 | -4.8% | -1.7 | · | 10.3%
COc1ccc(Br)cc1/C=C/C(=O)NC(=S)Nc1ccc(CN2CCOCC2)cc1 | -18.3% | -10.1 | ? | -2.6 | -2.9% | ?
CC(OC(=O)CC1CCCCC1)C(=O)Nc1ccc(F)cc1 (stereo unspecified) | 1.2% | · | -4.0% | · | 5.0% | -5.4%
CC(=O)Nc1nc(C)c(-c2csc(Nc3ccccn3)n2)s1 | -3.7% | 89.9* | ? | 37.3* | -2.1% | -1.8%
O=C(NCCc1ccccc1)c1ccc(CS(=O)(=O)c2ccc(Br)cc2)o1 | -1.2% | -2.6 | 4.15µM* | 12.9 | 19.7% | -7.1%
COc1cccc(NC(=O)CSc2ccccn2)c1 | 2.6% | 69.5* | 112.7% | 61.5* | 7.1% | 122.6%
O=C(O)c1ccc2c(=O)n3c(nc2c1)/C(=C/c1ccc(F)cc1)CC3 | 0.3% | 3.3 | -12.3% | 6.0 | -19.3% | 2.0%
CCOC(=O)c1oc2ccccc2c1NC(=O)c1ccccc1OC | -8.6% | -13.8 | 0.0% | -4.1 | 24.3% | 2.4%
COc1ccc(NC(=O)C2=Cc3cccc(OC)c3OC2)cc1 | -1.3% | 59.8* | 49.9% | 31.1* | 9.5% | 29.4%
COc1ccc(S(=O)(=O)N2CCN(C(=O)N3CCOCC3)C2C)cc1 (stereo unspecified) | -8.3% | 6.6 | 1.2% | 5.1 | -2.9% | 26.6%
O=C(NCc1ccc(F)cc1)Nc1cccc(Cl)c1 | -0.3% | 62.4* | 62.8% | 27.9* | 19.0% | 64.3%
Cc1n[nH]c(=O)n1-c1ccc(OCc2ccccc2)cc1 | -0.5% | 91.9* | -74.8% | 53.4* | -10.1% | 283.5%
CC1CC(C)(C)NC(=S)N1CCC(=O)Nc1ccc2c(c1)OCCO2 (stereo unspecified) | -0.3% | -10.1 | 1.47µM* | 12.9 | 11.6% | -21.4%
COc1ccc(NC(=O)C2CCN(S(=O)(=O)c3ccc(N4CCCC4=O)cc3)CC2)cc1OC | 1.8% | -2.4 | 13.1µM* | 1.7 | 0.0% | ?
Cc1ccc(S(=O)(=O)Nc2ccc(=O)n(Cc3ccc(Cl)c(Cl)c3)c2)cc1 | 1.1% | -10.7 | 7.1% | -0.3 | -6.1% | ?
O=C1NC(=Nc2cccc(O)c2)S/C1=C\c1cccnc1 | 0.4% | 9.7 | 6.57µM* | 1.0 | 11.8% | ?
COCCN(C(=O)CC1C(=O)NCCN1Cc1ccc(-c2ccccc2)cc1)C(C)C (stereo unspecified) | -0.2% | 11.7 | 10.4% | 7.3 | 19.3% | -38.8%
Cc1ccsc1CN(C)C(=O)CN1C(=O)NC2(CCCc3ccccc32)C1=O (stereo unspecified) | 9.3% | · | 11.7µM* | · | -5.4% | ?
O=C(C1COc2ccccc2O1)N1CCN(c2ccc(C(F)(F)F)cn2)CC1 (stereo unspecified) | 13.3% | · | · | · | 2.9% | ·
SMILES | SARS PLP yeast | Shiga toxin inh | Pf growth 96h | CHX counter | AMA1-RON2 inh | Pf growth 48h
O=C(Cn1cc(Cl)c([N+](=O)[O-])n1)NCCC1=CCCCC1 | 2.5% | 17.1 | ? | 15.5* | 1.7% | 9.4%
Cc1ccc(NC(=O)N(Cc2nc3ccccc3c(=O)[nH]2)Cc2cccs2)cc1 | 9.6% | 7.4 | -13.3% | 10.9 | 40.8% | ?
CCn1c(/C=C/c2ccccc2)nc2ccccc2c1=O | 1.1% | 19.3 | -0.4% | 2.3 | 11.4% | -24.7%
COc1ccc(NC(=O)c2cc(S(=O)(=O)N(Cc3ccccc3)c3ccccc3)ccc2Cl)cn1 | -6.6% | 1.5 | ? | 5.7 | -12.0% | ?
COc1ccc(CNC(=O)C2CC(=O)N(C3CCCC3)C2)cc1 (stereo unspecified) | -2.6% | -11.6 | 49.5% | -3.1 | 3.5% | 16.3%
O=C(c1cc(-c2ccc3c(c2)OCO3)on1)N1CCN(c2ccccc2)CC1 | -8.0% | 61.5* | ? | 56.4* | -13.6% | 249.2%
COc1ccc(CCNC(=O)COC(=O)c2ccc(C)s2)cc1OC | 1.3% | · | ? | · | -8.3% | -24.5%
COc1ccc(NC(=O)CS(=O)(=O)Cc2nc(-c3ccc(C)cc3)oc2C)cc1 | ? | -1.4 | -25.6% | -1.0 | -1.6% | 42.2%
Cc1ccc(S(=O)(=O)c2c(N)n(NC(=O)c3ccco3)c3nc4ccccc4nc23)cc1 | -3.3% | -20.7 | ? | -3.0 | 26.5% | ?
O=C(CCSc1ccccc1Cl)Nc1cccc([N+](=O)[O-])c1 | -12.0% | 72.5* | 99.8% | 44.6* | -1.8% | 111.2%
CCCCCNC(=O)c1ccc2c(=O)n(CCCN3CCCC3=O)c(=S)[nH]c2c1 | 1.3% | -1.6 | 10.4µM* | 15.8 | 55.1% | 5.86µM*
Cc1nc2ccc(NS(=O)(=O)c3ccc4c(c3)OCCO4)cc2s1 | -1.9% | -20.8 | · | 6.3 | 3.3% | -17.1%
COCCCNc1nc2c(-c3ccc(C)cc3)nnn2c2ccccc12 | -1.1% | 71.8* | 12.3% | 38.5* | 18.5% | 72.5%
C/C(Cn1nc([N+](=O)[O-])cc1C)=N\NC(=O)c1ccc(C(C)(C)C)cc1 | -3.4% | -6.8 | 11.8% | -2.8 | 48.8% | ·
CN1c2ccccc2C(C)(C)C12C=Nc1c(cc(N3CCOCC3)c3ccccc13)O2 (stereo unspecified) | -14.5% | -18.2 | ? | -4.5 | -2.1% | ?
Cc1cccc(COc2coc(CN3CCN(C(=O)c4ccco4)CC3)cc2=O)c1 | -8.1% | · | 11.7µM* | · | -0.3% | ?
CCc1nnc(SCCSc2nnc(CC)n2N)n1N | -4.0% | -12.7 | 140.5% | 1.7 | -3.7% | 27.8%
CCN1C(=O)/C(=C2/Sc3ccc(OC)cc3N2C)SC1=Nc1ccc(OC)cc1 | -2.4% | -8.4 | 9.28µM* | 4.9 | 0.4% | -0.4%
COc1ccc(-c2nc3ccc(Br)cn3c2Cc2cccc(Cl)c2)cc1OC | · | · | · | · | -16.3% | ·
CCn1c(=O)c(C(=O)Nc2ccccc2S(N)(=O)=O)c(O)c2ccccc21 | 6.7% | 44.7 | -21.8% | 11.8* | -0.9% | 49.5%
COCC1CCN(C(=O)c2ccc3oc(CCc4ccccc4)nc3c2)C1 (stereo unspecified) | · | · | · | · | -1.6% | ·
